Screening results deposited in PubChem BioAssay by National Center for Advancing Translational Sciences (NCATS).
Hits are enriched below; roughly 12% of the tested compounds scored in any of these assays.
NS1 inh: inhibitors of influenza NS1 protein function; Potency, µM (highest dose often 46.1 µM); 0.4% of 270,000 active; calls by dose curve; also: actives are rising curves; nearly all actives have a fitted effect of over 50% in size
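Read-out: OD600 growth recovery of NS1-expressing budding yeast. Cells grown overnight at 30C in -URA glucose medium, washed, resuspended and diluted 1:100 in 2% galactose assay medium, pH 6.0. Same strain lacking NS1 served as positive control.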
SARS PLP yeast: SARS-CoV PLP inhibition in yeast | S. cerevisiae expressing SARS-CoV PLpro, growth rescue | Potency, µM (top dose mostly 32.9 µM), usual class: activators | 0.19% of 330,000 active | AID 485353; calls by dose curve; also: nearly all actives have a fitted effect of over 55% in size
HCV inhibitor: inhibitors of hepatitis C virus infection | Huh7.5.1 HCVcc-Cre infection, luciferase reporter, 44 h | Potency, µM (series often up to 41.8 µM), actives largely listed as inhibitors | 3.4% of 340,000 active
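Luciferase read-out (15 sec integration) after a 15 min room-temperature substrate step quantifies HCVcc-Cre infection. Cells, 1,000 per well, had compound added 4 h post-plating, then virus at ~0.5 moi, and were cultured 44 h.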
Pf growth 48h: inhibits P. falciparum growth in the first generation, 48 h; P. falciparum luciferase growth in erythrocytes, 48 h; Potency, µM (titrated, usually from 28.7 µM), usual class: inhibitors; 5.9% of 310,000 active; AID 504832
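Parasite viability was followed by luminescence of a genomically integrated firefly luciferase. Cultures held 0.1% parasitemia at 2% hematocrit (final), incubated under 5% CO2 at 37 C.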
AMA1-RON2 inh: AMA1-RON2 (P. falciparum) interaction inhibition; AlphaScreen AMA1-biotinylated RON2 peptide binding; Potency, µM (highest dose often 58.2 µM), actives largely listed as inhibitors; 0.2% of 360,000 active; also: nearly all actives have a fitted effect of over 45% in size
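AMA1 (3D7) with his tag at 25 nM final met compounds first, then biotinylated RON2 peptide at 25 nM; detection used donor plus acceptor beads, 10 µg/mL apiece, read by AlphaScreen after 30 min at room temperature.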
Pf growth 96h: P. falciparum growth inhibition at 96 hours. P. falciparum luciferase reporter growth, 96 h. Potency, µM (doses to about 28.7 µM), actives largely listed as inhibitors. 6.9% of 320,000 active. AID 504834
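P. falciparum expressing integrated firefly luciferase grown in erythrocytes (2% hematocrit, 0.05% parasitemia final) with compounds for 96 hours at 37 C, 5% CO2. Growth inhibition read as loss of luminescence after adding luciferase detection reagent.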
A number is an active result; i = inactive; ? = inconclusive; nt = no result shown; [ ] = dose if it differs, or a comment. Unless noted, calls follow the shape of the dose curve; as a rule, active = well fitted curve in the direction sought with a large enough effect; inconclusive = small, poorly fitted or top-dose-only effect, or another doubt; inactive = no such curve, though single readings can be large; an effect the other way counts as inactive or inconclusive.

SMILES	NS1 inh	SARS PLP yeast	HCV inhibitor	Pf growth 48h	AMA1-RON2 inh	Pf growth 96h
COc1ccc(C(C)NCCC(c2ccc(OC(C)C)cc2)c2ccccc2OC)cc1 (stereo not given)	i	i	10µM	?	i	?
O=C(NCCCN1CCCC1=O)c1ccc(NS(=O)(=O)c2ccccc2)cc1	nt	i	i	?	i	?
CCOc1ccccc1NC(=O)Nc1cccc(C(C)=O)c1	i	i	7.1µM	nt	i	i
O=C(OCCN1CCCC1)C1(c2ccccc2)CCCC1	i	i	?	i	i	0.74µM
O=[N+]([O-])c1c(N2CCN(CCO)CC2)nc2ccccn12	i	i	i	i	i	i
O=S(=O)(c1c(Cl)cc(Br)cc1Cl)N1CCN(C(=S)NC2CC2)CC1	nt	i	25µM	nt	i	nt
CC1(C)C(c2ccccc2)=NC(c2ccc(F)cc2)N1O (stereo not given)	i	i	i	i	i	i
COc1ccccc1-c1c(C)oc2cc(OCC(=O)OCc3ccccc3)ccc2c1=O	i	i	i	i	i[2.32 µM]	i
CC[C@]1(C(=O)OC)[C@H]2C(=O)N(C)C(=O)[C@H]2[C@H]2CN=C(SC)N21	nt	nt	i	nt	i	nt
O=C(O)CCC(=O)N1N=C(c2ccccc2)CC1c1ccc2nccnc2c1 (stereo not given)	i	i	i	i	i	i
Cc1c(CCOC(=O)CC23CC4CC(CC(C4)C2)C3)sc[n+]1CC(=O)c1ccccc1	i	i	11µM	13µM	i	i
COc1ccc(C(=O)Nc2ccc3nc4n(c(=O)c3c2)CCCCC4)cc1OC	nt	nt	nt	nt	i	nt
CCN(CC)C(=O)c1cc(Cl)ccc1NC(=O)c1ccco1	i	i	i	i	i	i
CC(=O)c1ccc(N2CCN(C(=O)c3nn(Cc4ccccc4)c(=O)c4ccccc34)CC2)cc1	nt	i	?	3.7µM	i	i
COc1ccc(-c2nnc(SCC(=O)O)n2Cc2ccccc2)cc1	i	i	i	i	i	7.4µM
O=C(c1ccc2c(c1)N(Cc1ccccc1)CCS2)N1CCCCC1	i	i	?	?	?	0.738µM
O=C(COC(=O)CCc1ccc(S(=O)(=O)N2CCOCC2)cc1)Nc1ccccc1OC(F)F	nt	i	i	nt	i	nt
C/C=C(/C)C(=O)O[C@@H]1[C@H](OC(C)=O)c2c(ccc3ccc(=O)oc23)OC1(C)C	i	i	i[8.37 µM]	?	i	?
O=C(c1ccco1)N1N=C(c2ccccc2)CC1c1ccc2nccnc2c1 (stereo not given)	i	i	?	?	i	7.4µM
Cc1ccc(C(=O)COC(=O)c2cccc(NC(=O)c3ccc([N+](=O)[O-])cc3[N+](=O)[O-])c2)cc1	i	i	11µM	i	i	i
COc1cccc(CNC(=O)c2ccc(C)c(S(=O)(=O)N3CCCCC3)c2)c1	nt	i	10µM	?	i	?
Oc1ccc2ccccc2c1Cc1c(O)ccc2ccccc12	i	nt	nt	nt	nt	nt
COc1ccc(NC(=O)C(=O)NCC(c2ccco2)N2CCc3ccccc32)cc1 (stereo not given)	nt	i	?	i	i	i
Cc1ccc2cc3c(nc2c1)OCC3	i	i	i	i	i	i
CC(=O)Nc1ccc(S(=O)(=O)N2CCN(Cc3csc(C)n3)CC2)cc1	i	i	nt	i	i	i
SMILES	NS1 inh	SARS PLP yeast	HCV inhibitor	Pf growth 48h	AMA1-RON2 inh	Pf growth 96h
CC(C)Sc1nc2sccc2c(=O)n1-c1ccccc1	i	i	i	i	i	?
CC(NC(=O)C12CC3CC(CC(C3)C1)C2)c1ccc2c(c1)OCCO2 (stereo not given)	i	i	i	nt	i	?
Cn1c(=O)c2c(nc(C(=N)SCC(=O)O)n2C)n(C)c1=O	7.9µM	nt	nt	nt	nt	nt
CCOC(=O)/C=C/C(=O)OCC(=O)Nc1c(Cl)cccc1Cl	nt	i	i	13µM	i	i
O=C(CCSc1ccccn1)c1ccccc1	nt	i	i	i	i	i
COc1ccc(CNC(=O)C(=O)NCc2ccncc2)cc1	i	i	?	i	i	i
CN(c1ccccc1)S(=O)(=O)c1cccc(NC(=O)c2cncc(Br)c2)c1	i	i	?	10.4µM	i	8.28µM
CC(=O)c1ccc(Oc2nc(-c3cccnc3)nc3ccccc23)cc1	i	i	11µM	?	i	i
CC1CCCC(C)N1C(=O)c1ccccc1Nc1ccc(SC(F)F)cc1 (stereo not given)	i	i	2.8µM	?	i	13µM
Cc1cc2oc(C(=O)N(Cc3ccc(N(C)C)cc3)CC3CCCO3)c(C)c2cc1C (stereo not given)	i	i	?	?	14µM	?
Cc1cc(C)c(S(=O)(=O)Nc2ccc(O)cc2)c(C)c1	i	i	i	nt	i	i
CCn1c(SCC(=O)N2c3ccccc3CCc3ccccc32)nnc1-c1ccc(OC)cc1	i	i	?	4.1µM	i	9.3µM
CC(=O)NC(Nc1c(C)n(C)n(-c2ccccc2)c1=O)C(Cl)(Cl)Cl (stereo not given)	nt	i	i	i	i	?
Cc1ccc(C(=O)N2c3ccccc3Sc3ccccc32)cc1	nt	nt	nt	nt	i	nt
CN(c1ccc(C(=O)O)cc1)S(=O)(=O)c1ccccc1	i	i	i	i	i	9.28µM
COc1cc2c(cc1OC)CN(C(=O)CSc1nc3[nH]ncc3c(=O)n1-c1ccccc1)CC2	i	i	11.2µM	?	i	i
C=CCNC(=S)N1CCC(C(=O)c2ccc(Cl)cc2)CC1	i	i	?	i	i	9.3µM
COCCN1C(=O)CS/C1=C(/C#N)C(=O)NCc1ccco1	nt	i	i	?	i	i
CN(C)S(=O)(=O)c1cccc(C(=O)Nc2ccc(C(=O)Nc3cccc(S(N)(=O)=O)c3)cc2)c1	nt	i	i	nt	i	nt
COc1ccccc1C(CNC(=O)c1ccc(C)c(S(=O)(=O)N2CCCCC2)c1)N1CCCC1 (stereo not given)	nt	i	i	?	i	10µM
